Experimental findings from PubChem BioAssay (NCI) are described below.

Several values for one entry are separate records, joined by “and”; a condition that tells them apart may be missing. Identical values can stand only once. The panel holds about 79,000 compounds, 15% with a hit somewhere; the sample as a whole holds those more often. Some compounds were tested as several samples or in several runs, with calls that do not always agree. Activity calls are given as the source filed them. No stated cut-off is given here; in the data, active means growth inhibition above about 70%; inactive means the rest.

Assay [1] is described as follows: NCI Yeast Anticancer Drug Screen. Data for the rad50 strain (AID 155).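 Further: 0% = growth of vehicle-only cultures of the same strain.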 The note with it: S. cerevisiae rad50 strain growth inhibition, stronger effect = higher value. In a few lines:
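Vehicle-treated cultures provide the reference for the growth inhibition reported for compound-exposed, repair-deficient yeast.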

The nature of assay [2]: NCI Yeast Anticancer Drug Screen. Data for the mec2-1 strain (AID 157). The note with it: S. cerevisiae mec2-1 strain, stronger effect = higher value. In a few lines:
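Using mec2-1 yeast: add compound, measure growth, express inhibition versus vehicle-treated cultures.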

Assay [3] is described as follows: NCI Yeast Anticancer Drug Screen. Data for the sgs1 mgt1 strain (AID 161).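 Further: 0% = growth of cultures given vehicle only.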 The note with it: S. cerevisiae sgs1 mgt1 strain, stronger effect = higher value. A digest of the protocol:
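Percent growth inhibition was derived by comparing compound-exposed mutant yeast with vehicle-exposed cultures. The strain carries alterations in DNA damage repair.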

Assay [4] in a line: NCI Yeast Anticancer Drug Screen. Data for the cln2 rad14 strain (AID 165).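 Further: 0% = growth equal to vehicle treated cultures.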 The settings on record: S. cerevisiae cln2 rad14 strain, stronger effect = higher value. A digest of the protocol:
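Yeast strain cln2 rad14, bearing defects in cell cycle control and DNA repair, serves as the test system; values reflect growth inhibition compared with vehicle.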

A short description of assay [5]: NCI Yeast Anticancer Drug Screen. Data for the bub3 strain (AID 167). The note with it: S. cerevisiae bub3 mutant strain, stronger effect = higher value. In a few lines: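 Mutant yeast screening strain plus compound; vehicle-treated cultures serve as the 0% inhibition reference.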
A short description of assay [6]: NCI Yeast Anticancer Drug Screen. Data for the mlh1 rad18 strain (AID 175). The settings on record: S. cerevisiae mlh1 rad18 strain growth inhibition, stronger effect = higher value. A digest of the protocol:
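Steps: expose repair-defective yeast to compound; measure growth; express inhibition against vehicle-treated controls.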

The mark [7] stands for this setting: at 5.0 µM (retest, dose inferred, filed as 0.5).
[8] abbreviates: at 50.0 µM (retest, dose inferred, filed as 5.0).

As for `[N-]=[N+]=NC(=O)Nc1cccc(C(F)(F)F)c1`, the growth inhibition in assay [1] (setting [7]) was 8% (inactive); in assay [1] (setting [8]) it was 99% (active); in assay [1] (at 50.0 µM), 99% (active); in assay [2] (setting [7]), -1% (inactive); in assay [2] (setting [8]), 99% (active); in assay [2] (at 50.0 µM), 99% (active). Besides, the growth inhibition in assay [3] (setting [7]) is 2% (inactive); in assay [3] (setting [8]), 99% (active); in assay [3] (at 50.0 µM), 98.5% (active); in assay [4] (setting [7]) it was -3% (inactive); in assay [4] (setting [8]) it was 99% (active); in assay [4] (at 50.0 µM), 97.8% (active). Further, the growth inhibition was 14% (inactive) in assay [5] (setting [7]); 98% (active) in assay [5] (setting [8]); 98.5% (active) in assay [5] (at 50.0 µM); 8% (inactive) in assay [6] (setting [7]); 98% (active) in assay [6] (setting [8]); 98.8% (active) in assay [6] (at 50.0 µM).
As for `O=S(=O)(CC(Cl)c1ccccc1)c1nc2ccccc2s1` (configuration not stated), the growth inhibition was -7% (inactive) in assay [1] (setting [7]); -7% (inactive) in assay [1] (setting [8]); 69.5% (inactive) in assay [1] (at 50.0 µM); 2% (inactive) in assay [2] (setting [7]); 2% (inactive) in assay [2] (setting [8]); 79.1% (active) in assay [2] (at 50.0 µM). For the same compound, the growth inhibition in assay [3] (setting [7]) is 9% (inactive); in assay [3] (setting [8]) it was 9% (inactive); in assay [3] (at 50.0 µM), 72.7% (active); in assay [4] (setting [7]) it was -14% (inactive); in assay [4] (setting [8]), -14% (inactive); in assay [4] (at 50.0 µM), 43.2% (inactive). The growth inhibition in assay [5] (setting [7]) was -30% (inactive); in assay [5] (setting [8]) it was -30% (inactive); in assay [5] (at 50.0 µM), 71.4% (active); in assay [6] (setting [7]), -13% (inactive); in assay [6] (setting [8]) it was -13% (inactive); in assay [6] (at 50.0 µM), 47% (inactive).
Regarding `CCCCCCCCCC(=O)c1ccc(O)c(O)c1O`, the growth inhibition in assay [1] (setting [7]) is 99% (active); in assay [1] (setting [8]), 98% (active); in assay [1] (at 50.0 µM), 90.3% (active); in assay [2] (setting [7]), 99% (active); in assay [2] (setting [8]) it was 98% (active); in assay [2] (at 50.0 µM), 91.8% (active). For the same compound, the growth inhibition in assay [3] (setting [7]) was 44% (inactive); in assay [3] (setting [8]), 94% (active); in assay [3] (at 50.0 µM), 93.1% (active); in assay [4] (setting [7]), 63% (inactive); in assay [4] (setting [8]), 96% (active); in assay [4] (at 50.0 µM) it was 91.1% (active). The growth inhibition in assay [5] (setting [7]) is 77% (active); in assay [5] (setting [8]) it was 79% (active); in assay [5] (at 50.0 µM), 90.5% (active); in assay [6] (setting [7]), 100% (active); in assay [6] (setting [8]), 99% (active); in assay [6] (at 50.0 µM) it was 89.7% (active).
Turning to `COC1CC2CCC(C)[C@](O)(O2)C(=O)C(=O)N2CCCCC2C(=O)OC(C(C)CC2CCC(O)C(OC)C2)CC(=O)C(C)C=C(C)C(OC(=O)CN(C)C)C(OC)C(=O)C(C)CC(C)/C=C/C=C/C=C\1C` (some centres not stated), the growth inhibition was 37% (inactive) in assay [1] (setting [7]); 97% (active) in assay [1] (setting [8]); 89% (active) in assay [1] (at 50.0 µM); 46% (inactive) in assay [2] (setting [7]); 97% (active) in assay [2] (setting [8]); 92.5% (active) in assay [2] (at 50.0 µM). For the same compound, the growth inhibition in assay [3] (setting [7]) was 97% (active); in assay [3] (setting [8]) it was 96% (active); in assay [3] (at 50.0 µM), 92% (active); in assay [4] (setting [7]), 95% (active); in assay [4] (setting [8]) it was 94% (active); in assay [4] (at 50.0 µM), 85.4% (active). The growth inhibition in assay [5] (setting [7]) is 50% (inactive); in assay [5] (setting [8]), 98% (active); in assay [5] (at 50.0 µM) it was 91.7% (active); in assay [6] (setting [7]), 97% (active); in assay [6] (setting [8]), 96% (active); in assay [6] (at 50.0 µM), 89.8% (active).
For `CC(c1ccccc1)c1ccc(O)cc1` (configuration not stated), the growth inhibition in assay [1] (setting [7]) is 0% (inactive); in assay [1] (setting [8]), 73% (active); in assay [1] (at 50.0 µM), 46.9% (inactive) and 86.5% (active); in assay [2] (setting [7]), -3% (inactive); in assay [2] (setting [8]), 57% (inactive); in assay [2] (at 50.0 µM) it was 33.2% (inactive) and 81% (active). Further, the growth inhibition was -1% (inactive) in assay [3] (setting [7]); 49% (inactive) in assay [3] (setting [8]); 6.55% (inactive) and 85.7% (active) in assay [3] (at 50.0 µM); 0% (inactive) in assay [4] (setting [7]); 56% (inactive) in assay [4] (setting [8]); 24.6% (inactive) and 65.2% (inactive) in assay [4] (at 50.0 µM). In addition, the growth inhibition in assay [5] (setting [7]) is -9% (inactive); in assay [5] (setting [8]) it was 51% (inactive); in assay [5] (at 50.0 µM), 40.4% (inactive) and 66.4% (inactive); in assay [6] (setting [7]) it was 0% (inactive); in assay [6] (setting [8]), 90% (active); in assay [6] (at 50.0 µM) it was 53.2% (inactive) and 92.3% (active).
For `CCCCCCCCCCCCSC(=NC)NC`, the growth inhibition in assay [1] (setting [7]) is 65% (inactive) and 27% (inactive); in assay [1] (setting [8]), 99% (active) and 98% (active); in assay [1] (at 50.0 µM) it was 99.5% (active) and 99.4% (active); in assay [2] (setting [7]), 48% (inactive) and 19% (inactive); in assay [2] (setting [8]), 100% (active) and 98% (active); in assay [2] (at 50.0 µM) it was 99.7% (active) and 99.5% (active). Also, the growth inhibition was 80% (active) and 65% (inactive) in assay [3] (setting [7]); 99% (active) in assay [3] (setting [8]); 99.4% (active) and 99.1% (active) in assay [3] (at 50.0 µM); 4% (inactive) and -9% (inactive) in assay [4] (setting [7]); 99% (active) in assay [4] (setting [8]); 96.2% (active) and 98% (active) in assay [4] (at 50.0 µM). Further, the growth inhibition in assay [5] (setting [7]) was 91% (active) and 46% (inactive); in assay [5] (setting [8]), 100% (active); in assay [5] (at 50.0 µM), 99.5% (active) and 99% (active); in assay [6] (setting [7]), 27% (inactive) and 24% (inactive); in assay [6] (setting [8]), 99% (active) and 98% (active); in assay [6] (at 50.0 µM), 99.1% (active) and 98.8% (active).
Turning to `CCCCCCCCC(Sc1n[nH]c(=O)[nH]c1=O)C(=O)OCC` (configuration not stated), the growth inhibition was 4% (inactive) in assay [1] (setting [7]); 35% (inactive) in assay [1] (setting [8]); 85.5% (active) in assay [1] (at 50.0 µM); 1% (inactive) in assay [2] (setting [7]); 70% (active) in assay [2] (setting [8]); 89.7% (active) in assay [2] (at 50.0 µM). For the same compound, the growth inhibition was 4% (inactive) in assay [3] (setting [7]); 29% (inactive) in assay [3] (setting [8]); 91.6% (active) in assay [3] (at 50.0 µM); 1% (inactive) in assay [4] (setting [7]); 88% (active) in assay [4] (setting [8]); 84.8% (active) in assay [4] (at 50.0 µM). Moreover, the growth inhibition in assay [5] (setting [7]) was -4% (inactive); in assay [5] (setting [8]), 88% (active); in assay [5] (at 50.0 µM), 88.5% (active); in assay [6] (setting [7]), 3% (inactive); in assay [6] (setting [8]) it was 48% (inactive); in assay [6] (at 50.0 µM) it was 89.5% (active).
For the compound `CCN(CC)CCC(=O)/C=C/c1ccccc1`, the growth inhibition in assay [1] (setting [7]) was 31% (inactive); in assay [1] (setting [8]), 95% (active); in assay [1] (at 50.0 µM) it was 99.3% (active) and 29.2% (inactive); in assay [2] (setting [7]), 27% (inactive); in assay [2] (setting [8]), 100% (active); in assay [2] (at 50.0 µM), 99.6% (active) and 56.1% (inactive). The growth inhibition in assay [3] (setting [7]) is 60% (inactive); in assay [3] (setting [8]) it was 100% (active); in assay [3] (at 50.0 µM) it was 99.5% (active) and 28.6% (inactive); in assay [4] (setting [7]), 42% (inactive); in assay [4] (setting [8]), 97% (active); in assay [4] (at 50.0 µM), 99.3% (active) and 6.75% (inactive). Besides, the growth inhibition in assay [5] (setting [7]) was 58% (inactive); in assay [5] (setting [8]), 99% (active); in assay [5] (at 50.0 µM), 99.5% (active) and 49.5% (inactive); in assay [6] (setting [7]) it was 32% (inactive); in assay [6] (setting [8]), 99% (active); in assay [6] (at 50.0 µM), 99.3% (active) and 36% (inactive).
Turning to `Cc1c(N)nc(C(CC(N)=O)NCC(N)C(N)=O)nc1C(=O)NC(C(=O)NC(C)C(O)C(C)C(=O)NC(C(=O)NCCc1nc(-c2nc(C(=O)NCCCNCCCCN)cs2)cs1)C(C)O)C(OC1OC(CO)C(O)C(O)C1OC1OC(CO)C(O)C(OC(N)=O)C1O)c1cnc[nH]1` (configuration not stated), the growth inhibition was 92% (active) in assay [1] (setting [7]); 98% (active) in assay [1] (setting [8]); 99% (active) and 88.6% (active) in assay [1] (at 50.0 µM); 37% (inactive) in assay [2] (setting [7]); 98% (active) in assay [2] (setting [8]); 99.2% (active) and 88.1% (active) in assay [2] (at 50.0 µM). Also, the growth inhibition is 77% (active) in assay [3] (setting [7]); 98% (active) in assay [3] (setting [8]); 99% (active) and 88.2% (active) in assay [3] (at 50.0 µM); 65% (inactive) in assay [4] (setting [7]); 98% (active) in assay [4] (setting [8]); 97.7% (active) and 86.5% (active) in assay [4] (at 50.0 µM). The growth inhibition is 76% (active) in assay [5] (setting [7]); 98% (active) in assay [5] (setting [8]); 99% (active) and 87.9% (active) in assay [5] (at 50.0 µM); 94% (active) in assay [6] (setting [7]); 98% (active) in assay [6] (setting [8]); 98.9% (active) and 90% (active) in assay [6] (at 50.0 µM).
